Most compounds without a hit are left out; they make up all but 1% or so of the library.
USP2a inh – qHTS Assay for Inhibitors of Ubiquitin-specific Protease USP2a Using CHOP2 as the Reporter. Ubiquitin carboxyl-terminal hydrolase 2 (Homo sapiens), O75604. USP2 core, Ub-CHOP2 coupled fluorogenic reporter, 485/531. Potency, µM (top dose mostly 38.3 µM), most hits filed as inhibitors. 330,000 compounds, 0.01% hits
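Deubiquitinase activity read as fluorescence (485/531 nm) after Ub-CHOP2 cleavage activates the enterokinase reporter on its substrate; USP2 core 10nM, Ub-CHOP2 and substrate 25nM each, 30min compound preincubation then 60min RT; data normalized to NEM, curves fitted.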
GALK inh – qHTS Assay for Inhibitors of Human Galactokinase (GALK); Purified GALK, Kinase-Glo residual ATP luminescence; Potency, µM (titrated, usually from 57.5 µM), most hits filed as inhibitors; 270,000 compounds, 0.007% hits; AID 1868, 2009
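5 nM enzyme, 35 uM ATP, 100 uM galactose, 20 mM HEPES pH8.0, 5 mM MgCl2; 1 h RT; residual ATP by Kinase-Glo Plus luminescence, qHTS format.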
TrxR1 substrate – qHTS Assay for Substrates of Mammalian Selenoprotein Thioredoxin Reductase 1 (TrxR1): qHTS; purified TrxR1 substrate turnover, NADPH consumption readout; Potency, µM (highest dose often 114 µM); 390,000 compounds, 0.01% hits; AID 588456, 2011; also: nearly all actives have a fitted effect of over 50% in size
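Rat TrxR1, dispensed at 90 nM, was prereduced with 400 uM NADPH (final) for 5 min at ~22 deg C, then incubated with compound 15 min before 400 uM selenite. A first-read NADPH fluorescence drop versus no-compound background flagged substrates.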
rTrxR1 inhibitor – qHTS Assay for Inhibitors of Mammalian Selenoprotein Thioredoxin Reductase 1 (TrxR1): qHTS; recombinant rTrxR1, NADPH fluorescence consumption, selenite substrate; Thioredoxin reductase 1, cytoplasmic (Rattus norvegicus), O89049; 390,000 compounds, 1% hits; Potency, µM (series often up to 114 µM), most hits filed as inhibitors; also: nearly all actives have a fitted effect of over 65% in size
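Rat TrxR1 (90 nM in the dispensed reagent) was pre-reduced with 400 uM NADPH for 5 min at room temperature, then incubated with compound for 15 min. After 400 uM selenite was added, NADPH fluorescence (Ex 340/Em 450 nm) was followed for 8 min.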
RGS4 inhibitor – Inhibitors of Regulator of G Protein Signaling (RGS) 4: qHTS | Regulator of G-protein signaling 4 (Homo sapiens), P49798 | Transcreener GDP fluorescence polarization, RGS4-accelerated GTP hydrolysis | Potency, µM (highest dose often 114 µM), usual class: inhibitors | 390,000 compounds, 0.039% hits | AID 504845, 2011; also: nearly all actives have a fitted effect of over 75% in size
Target sequence (P49798 whole entry, looked up): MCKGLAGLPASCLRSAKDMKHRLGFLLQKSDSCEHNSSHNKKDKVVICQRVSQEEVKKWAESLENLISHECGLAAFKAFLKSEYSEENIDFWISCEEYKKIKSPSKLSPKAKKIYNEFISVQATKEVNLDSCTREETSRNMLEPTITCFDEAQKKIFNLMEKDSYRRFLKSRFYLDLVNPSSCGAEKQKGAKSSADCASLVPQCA
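MLSMR compounds (23 nl, pin-transferred) preincubated 10 min at room temperature with a 500nM (2x) first reagent, then RGS4 at 900nM (2x) plus Transcreener GDP mix added; fluorescence polarization (620/688 nm) read before and after 90 min at 30 °C.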
Eya2 phos inh – qHTS Assay for Inhibitors of the Phosphatase Activity of Eya2. Potency, µM (doses to about 76.9 µM), most hits filed as inhibitors. 330,000 compounds, 0.006% hits. AID 488837, 2010. recombinant Eya2, OMFP fluorescence dephosphorylation (OMFP is methylfluorescein phosphate)
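Eya2 (0.2 uM) preincubated 10 min at ambient with compound, then OMFP substrate added at 50 uM; 10 min reaction in 50 mM HEPES pH 7.5, 50 mM NaCl, 5 uM MgCl2, 0.05% BSA, 1 mM DTT. Fluorescence read at Ex 485/Em 525 nm.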
A number is an active result; i = inactive; ? = inconclusive; nt = not tested or not shown; [ ] = another dose, or the depositor's remark. Calls follow the shape of the dose curve; as a rule, active = well fitted curve in the direction sought with a large enough effect; inconclusive = small, poorly fitted or top-dose-only effect, or another doubt; inactive = no such curve, though single readings can be large; an effect the other way counts as inactive or inconclusive.

SMILES | USP2a inh | GALK inh | TrxR1 substrate | rTrxR1 inhibitor | RGS4 inhibitor | Eya2 phos inh
Cc1cc(NS(=O)(=O)c2ccc(NC(=O)/C=C/c3ccccc3)cc2)nc(C)n1 | i | nt | i | i | i | i
O=[N+]([O-])c1ccc(O/N=[N+](\[O-])N2CCCCC2)c([N+](=O)[O-])c1 | nt | nt | i | 22.4µM | nt | nt
O=C(C[n+]1cccc(Br)c1)c1ccc2ccccc2c1 | nt | nt | i | i | nt | nt
S=C(NCCCc1cnc[nH]1)NCCCN(Cc1ccc(Cl)cc1)c1cc(-c2ccccc2)ccn1 | nt | nt | i | i | i | nt
Cc1ccc(S(=O)(=O)N2CCN(c3nc(-n4cncn4)nc4ccccc34)CC2)cc1 | nt | nt | i | i | nt | nt
Cc1ccc(S(=O)(=O)N2CCN(c3ccnc(-c4cccs4)n3)CC2)cc1 | nt | nt | i | i | i | nt
O=C(CC(C(=O)O)n1ccnc1)c1ccc(Cl)cc1 (stereo not drawn) | nt | nt | i | 1.78µM | nt | nt
CCCN1CNc2c(c(=O)[nH]c(=S)n2CCc2ccccc2OC)C1 | nt | nt | i | i | i | nt
CCc1nnc(NS(=O)(=O)c2ccc(NC(=S)NC(=O)/C=C/c3ccc([N+](=O)[O-])cc3)cc2)s1 | i | nt | i | i | i | i
Cc1c([N+](=O)[O-])cc(N2C(=O)C=CC2=O)cc1[N+](=O)[O-] | nt | nt | i | 3.16µM | i | nt
Clc1ccc(C2Nc3cccc4cccc(c34)N2)cc1Cl | i | i | i | 45µM | ? | i
CCOc1ccc(-c2nnc(SCC(=O)Nc3cc(C)ccc3OC)o2)cc1 | nt | nt | i | 28µM | i | nt
C[N+]1(CC(=O)c2ccc3c(c2)CCCC3)CCOCC1 | nt | nt | i | i | nt | nt
Cc1ccc(/C=C/c2nc3ccccc3[nH]2)o1 | i | i | i | 22.4µM | i | i
CN(C)/[N+]([O-])=N/Oc1ccc([N+](=O)[O-])cc1[N+](=O)[O-] | nt | nt | i | 13µM | nt | nt
CCOc1ccccc1OCC(=O)NCc1ccco1 | i | i | i | 28µM | i | i
Cc1c(CCOC(=O)c2cc([N+](=O)[O-])cc([N+](=O)[O-])c2)sc[n+]1CC(=O)c1ccccc1 | i | i | i | 79.4µM | i | i
CSc1nc(N)c2ncn([C@@H]3O[C@H](COP(=O)(O)OP(=O)(O)O)C(O)[C@H]3O)c2n1 (stereo partly drawn) | nt | nt | i | i | 0.53µM | i
COc1cc(OC)c2c(c1)OC(c1ccccc1)CC2=O (stereo not drawn) | nt | nt | nt | nt | 5.3µM | nt
CCNc1ccc(Br)cc(C(=O)/C=C/c2ccc3c(c2)OCO3)c1=O | i | i | i | 7.9µM | i | i
CCC(c1ccc(O)c(O)c1)C(CC)c1ccc(O)c(O)c1 (stereo not drawn) | nt | nt | i | 7.9µM | ? | nt
O=C1/C(=C/C=C/c2ccco2)SC(=S)N1c1ccc(O)cc1 | ? | i | i | 35µM | i[11.4 µM] | i
Cc1cc(/C=C2\SC(=S)NC2=O)c(C)n1C | i | i | i | 25.1µM | i | i
CCOC(=O)c1cc(OC(=O)c2ccccc2)n(-c2ccccc2)n1 | i | i | i | i | i | i
COc1ccc(-c2cc(C(=O)Nc3ccc(Cl)cc3Cl)c3ccccc3n2)cc1OC | i | i | i | i | i | i
O=C(C[n+]1ccncc1)c1ccc(Br)cc1 | nt | nt | i | i | nt | nt
Cc1ccc(/C=C2/NC(=O)N(c3ccccc3)C2=O)o1 | i | i | i | 50µM | ? | i
